Molecules are shown by their SMILES. Structures can show the parent of a compound that is named as a salt. ± gives the uncertainty stated by the source.

The cell viability is a read-out of living cells in per cent, often relative to untreated cells.

The test has as its system NCC-MFS5-C1. In words: cell viability relative to DMSO control; higher = less growth inhibition. The conditions noted are these: 10 µM; treatment time: 3 days. Here is the method:
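NCC-MFS5-C1 myxofibrosarcoma cells (1x10^4 per well, 384-well) were treated on day 2 with 10 µM of each drug. On day 5, viability was read by CCK-8 absorbance at 450 nm and normalised to the DMSO control (%), n = 2.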
For `Cc1c(N)nc(C(CC(N)=O)NCC(N)C(N)=O)nc1C(=O)NC(C(=O)NC(C)C(O)C(C)C(=O)NC(C(=O)NCCc1nc(-c2nc(C(=O)NCCC[S+](C)C)cs2)cs1)C(C)O)C(O[C@@H]1O[C@@H](CO)[C@@H](O)[C@H](O)[C@@H]1O[C@H]1O[C@H](CO)[C@@H](O)[C@H](OC(N)=O)[C@@H]1O)c1cnc[nH]1` (some centres not stated) [Bleomycin Sulfate], the cell viability worked out at 78.3 ± 12%.

On to `CC[C@@]1(O)C(=O)OCc2c1cc1n(c2=O)Cc2cc3ccccc3nc2-1` [Camptothecin], for which the cell viability is 52.5 ± 6.1%. In the case of `CC(=O)OC12COC1CC(O)C1(C)C(=O)C(O)C3=C(C)C(O)CC(O)(C(OC(=O)c4ccccc4)C21)C3(C)C` (configuration not stated) [10-Deacetylbaccatin-III], the cell viability came to 86.6 ± 0.96%. `Cn1c(CCCC(=O)O)nc2cc(N(CCCl)CCCl)ccc21` [Bendamustine HCl]: the cell viability was found to be 66.3 ± 8.2%.

As for `C=C1C[C@@H]2[C@H](CC[C@]3(C)C(=O)CC[C@@H]23)[C@@]2(C)C=CC(=O)C=C12` [Exemestane], the cell viability stood at 100 ± 4.3%. `C=CCN1CC[C@]23c4c5ccc(O)c4O[C@H]2C(=O)CC[C@@]3(O)[C@H]1C5` [Naloxone HCl]: the cell viability worked out at 72.1 ± 2.9%. As to `C/C=C(\C)C(=O)N[C@@H](c1ccccc1)[C@@H](O)C(=O)O[C@H]1C[C@@]2(O)[C@@H](OC(=O)c3ccccc3)[C@@H]3[C@]4(OC(C)=O)CO[C@@H]4C[C@H](O)[C@@]3(C)C(=O)[C@H](OC(C)=O)C(=C1C)C2(C)C` [Cephalomannine], the cell viability amounted to 50.2 ± 8.7%. The result for `O=P1(NCCCl)OCCCN1CCCl` (configuration not stated) [Ifosfamide] reads 79.9 ± 6.8%; that for `O=C(O)CCCc1ccc(N(CCCl)CCCl)cc1` [Chloroambucil], 99.4 ± 29%; that for `O=P1(N(CCCl)CCCl)NCCCO1` (configuration not stated) [Cyclophosphamide Monohydrate], 85.6 ± 2.8%. The result for `N.N.[Cl][Pt][Cl]` [Cisplatin] reads 79.1 ± 4.2%. Take `NCCCNCCSP(=O)(O)O` [Amifostine]: the cell viability worked out at 103 ± 3%.
